Screens deposited in PubChem BioAssay by National Center for Advancing Translational Sciences (NCATS).
This is a sample that favours compounds with a hit; in the whole collection about 12% have one here.
Sfp PPTase inh: qHTS Assay for Inhibitors of Bacillus subtilis Sfp phosphopantetheinyl transferase (PPTase) | AID 1490, 2009 | hit rate 3.5% among 310,000 | Potency, µM, without a hit: largest response in the series, negative = inhibition, hits mostly inhibitors | Biochemical Sfp PPTase activity, qHTS | 4'-phosphopantetheinyl transferase ffp (Bacillus subtilis), Q9F4F7;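 further: the enzyme is Sfp with the accession as filed and its product quenches rhodamine fluorescence; 0% = enzyme reaction without inhibitor and -100% = no enzyme wells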
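Step 1, compound plus 15 nM Sfp-PPTase, 15 min, room temperature. Step 2, add rhodamine-CoA (5 uM) and BHQ-2-YbbR (12.5 uM). Step 3, read 525/598 nm fluorescence at 0 and 30 min.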
HP1b chromo inh: HTS for Inhibitors of HP1-beta Chromodomain Interactions with Methylated Histone Tails; Chromobox protein homolog 1 (Homo sapiens), P83916; Potency, µM (top dose mostly 114 µM), for inactives: at the top dose activity change, negative = inhibition, actives largely listed as inhibitors; AlphaScreen HP1-beta / biotin-H3K9me3 peptide binding; AID 540317, 2011; hit rate 0.56% among 390,000; further: nearly all actives have a fitted effect of over 70% in size
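AlphaScreen: HP1-beta (50 nM) preformed 30 min with biotin-H3(1-18)K9me3 peptide (50 nM) in PBS pH 7.4, 0.01% Tween-20. Compound added for 30 min at RT, then streptavidin donor/nickel chelate acceptor beads (10 ug/mL) for 30 min.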
TDP1 inh: qHTS Assay for Inhibitors of Tyrosyl-DNA Phosphodiesterase (TDP1); Tyrosyl-DNA phosphodiesterase 1 (Homo sapiens), Q9NUW8; recombinant TDP1, AlphaScreen DNA substrate cleavage; Potency, µM (series often up to 130 µM), without a hit: at the top dose activity change, negative = inhibition, hits mostly inhibitors; hit rate 0.28% among 350,000; AID 485290, 2010; further: on the % scale 0 is the no-effect control and ±100 the full control effect; nearly all actives have a fitted effect of over 40% in size
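Signal: AlphaScreen proximity between streptavidin donor and anti-FITC acceptor beads on intact substrate. Reaction: Tdp1 1 nM, substrate 15 nM final, 5 min RT after 15 min compound preincubation.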
G9a inh: qHTS Assay for Inhibitors of Histone Lysine Methyltransferase G9a; G9a H3K9 monomethylation, AlphaScreen, 2 h; Potency, µM (doses to about 102 µM), for inactives: at the top dose activity, negative = inhibition, actives largely listed as inhibitors; hit rate 8.8% among 350,000; further: on the % scale 0 is the no-effect control and ±100 the full control effect; nearly all actives have a fitted effect of over 75% in size
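Signal arises when biotinylated H3K9 peptide, once monomethylated, bridges streptavidin donor and antibody-captured acceptor beads. Enzyme at 20 nM was preincubated 15 min with test compounds; peptide 500 nM and SAM 20 uM then reacted for 2 h.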
JMJD2A Tudor inh: qHTS Assay for Inhibitors of JMJD2A-Tudor Domain | Lysine-specific demethylase 4A (Homo sapiens), O75164 | AlphaScreen JMJD2A-Tudor / H3K4me3 peptide binding | Potency, µM (doses to about 114 µM), for the others: at the highest dose activity change, negative = inhibition, usual class: inhibitors | hit rate 4.4% among 390,000; further: on the % scale 0 is the no-effect control and ±100 the full control effect; nearly all actives have a fitted effect of over 50% in size
Target sequence (O75164 whole entry, looked up, the tested form may be a part): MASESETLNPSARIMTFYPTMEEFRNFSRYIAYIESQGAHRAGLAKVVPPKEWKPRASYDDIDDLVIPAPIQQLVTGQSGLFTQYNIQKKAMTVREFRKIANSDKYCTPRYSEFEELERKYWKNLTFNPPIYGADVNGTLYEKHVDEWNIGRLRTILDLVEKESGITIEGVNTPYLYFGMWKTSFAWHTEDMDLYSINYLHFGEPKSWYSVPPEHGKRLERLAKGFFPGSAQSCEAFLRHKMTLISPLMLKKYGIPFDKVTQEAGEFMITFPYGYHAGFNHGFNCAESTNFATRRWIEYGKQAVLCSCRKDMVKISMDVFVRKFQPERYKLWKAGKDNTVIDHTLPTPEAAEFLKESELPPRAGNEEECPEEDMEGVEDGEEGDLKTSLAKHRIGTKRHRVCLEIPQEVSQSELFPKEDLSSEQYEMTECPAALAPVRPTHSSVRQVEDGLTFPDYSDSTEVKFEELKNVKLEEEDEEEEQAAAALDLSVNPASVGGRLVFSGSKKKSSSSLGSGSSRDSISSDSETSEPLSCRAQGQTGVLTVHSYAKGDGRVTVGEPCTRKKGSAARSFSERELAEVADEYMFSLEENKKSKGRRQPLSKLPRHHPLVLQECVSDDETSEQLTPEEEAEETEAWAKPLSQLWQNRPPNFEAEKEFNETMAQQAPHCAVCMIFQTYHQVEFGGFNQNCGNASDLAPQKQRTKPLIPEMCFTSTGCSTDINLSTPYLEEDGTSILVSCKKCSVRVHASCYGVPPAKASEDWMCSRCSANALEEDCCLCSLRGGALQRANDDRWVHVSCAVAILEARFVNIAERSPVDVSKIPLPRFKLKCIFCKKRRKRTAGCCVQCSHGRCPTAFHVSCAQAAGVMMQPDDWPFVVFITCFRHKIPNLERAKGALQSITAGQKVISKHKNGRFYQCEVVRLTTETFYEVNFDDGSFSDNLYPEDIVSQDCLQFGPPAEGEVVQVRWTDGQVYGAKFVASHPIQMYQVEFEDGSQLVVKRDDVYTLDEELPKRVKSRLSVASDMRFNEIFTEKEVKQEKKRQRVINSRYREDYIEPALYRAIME
BAZ2B block: qHTS Assay for Inhibitors of BAZ2B; AlphaScreen BAZ2B-H3K14Ac peptide displacement; hit rate 4.4% among 360,000; Potency, µM (highest dose often 114 µM), without a hit: at the highest dose activity change, negative = inhibition, actives largely listed as inhibitors; Bromodomain adjacent to zinc finger domain protein 2B (Homo sapiens), Q9UIF8; further: on the % scale 0 is the no-effect control and ±100 the full control effect; nearly all actives have a fitted effect of over 60% in size
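AlphaScreen luminescence quantifies BAZ2B engagement of H3K14Ac peptide; the protein and biotinylated peptide are both at 50 nM final, buffer PBS pH 7.4 with 0.01% Tween-20, all steps at room temperature.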
Numbers without * were called inactive; ? = inconclusive; . = not tested or not shown; ! = not active in a repeat; [ ] = remark or other dose. The call rests on the fitted dose curve; in most records, active means well fitted curve in the direction sought with a large enough effect; inconclusive means small, poorly fitted or top-dose-only effect, or another doubt; inactive means no such curve, though single readings can be large; an effect the other way counts as inactive or inconclusive. Potency means the concentration at half of the fitted maximal effect.

SMILES	Sfp PPTase inh	HP1b chromo inh	TDP1 inh	G9a inh	JMJD2A Tudor inh	BAZ2B block
Cc1nn(-c2ccccc2)c(=S)c2ccccc12	-23%	37%	-3%	13µM*	7%	?
C=C1C=CS(=O)(=O)N(Cc2ccccc2)C1	4%	45%	1%	.	-15%	.
COC1=CC(=O)OC(c2ccco2)C1 (stereo not given)	.	10%	.	.	-3%	.
CCOc1ccc(NC(=O)c2c(NC(=O)CNCCN3CCOCC3)sc3c2CCC3)cc1	4%	3%	9%	40µM*	79µM*	45µM*
Cc1ccc(-c2cc(C(=O)O)n[nH]2)s1	3%	17%	5%	-3%	-4%[11.4 µM]	-11%
CN1C(=O)C2C(c3ccc(N(C)C)cc3)NN(Cc3ccccc3)C2C1=O (stereo not given)	-5%	?	8%	?	?	40µM*
Cc1ccc(C)c2[nH]c(=O)c(CN(Cc3ccc4c(c3)OCO4)Cc3nnnn3Cc3ccco3)cc12	50µM*	25%	4%	-48%[59 µM]	-31%	-38%
O=C(NC1CCCCC1)C1CCCN(S(=O)(=O)c2cccc3cccnc23)C1 (stereo not given)	12%	41%	1%	9%	-6%	0%
CCOC(=O)CC1C(=O)NCCN1C(=O)c1ccc(Cl)cc1Cl (stereo not given)	8%	25%	.	2%	-8%	1%
CCOc1ccc(NC(=O)CC2C(=O)OCCN2CC)cc1 (stereo not given)	.	0%	-2%	2.2µM*	-15%	?
Cc1onc(-c2ccccc2)c1C(=O)Nc1sc2c(c1C#N)CCC2	-83%	?	-2%	?	50µM*	?
Cc1ccccc1Nc1cc(C)c2c(O)cccc2n1	-20%	15%	5%	?	?	?
Cc1nc(-c2ccc(S(=O)(=O)Nc3ccc(C)c(C)c3)s2)cs1	.	.	1%	.	-17%	.
Cc1[nH]c2ccccc2c1C(=O)C(C)OC(=O)c1ccccc1NCCO (stereo not given)	.	74%	.	45µM*	-14%	7%
Cc1ccc(NC(=O)Cn2cc(C(=O)c3ccco3)c3ccccc32)cc1C	.	13%	2%	-1%[59 µM]	-19%	1%[57.1 µM]
CC1(C)CC(=S)Nc2ccccc2S1	28µM*	?	2%	7.9µM*	-32%	-7%
CC(=O)Nc1ccc(S(=O)(=O)NC2(C(F)(F)F)C(=O)Nc3c2c(=O)[nH]c(=O)n3Cc2ccco2)cc1 (stereo not given)	10%	.	5%	56µM*	-1%	-21%
COCCn1c(C)cc(C2=NNC(=Nc3ccccc3F)SC2)c1C	35µM*	-24%	8%	7.9µM*	89µM*	?
CN(C)c1ccc(N=Nc2ccc(C(=O)O)cc2)cc1	79µM*	-25%[57 µM]	.	10µM*	25µM*	35µM*
O=S(=O)(Nc1ccc(N2CCCCC2)cc1)c1ccccc1	-6%	?	2%	?	?	50µM*
Cc1cc2c(cc1S(=O)(=O)N1CCCCC1)OCC(=O)N2	8%	?	3%	-6%	-17%	79µM*!
Cc1ccc(S(=O)(=O)N2CCOCC2)cc1C(=O)N1CCN(S(=O)(=O)c2cccs2)CC1	4%	30%	0%	29%[59 µM]	-13%	7%
CCN(CC)CCN(Cc1cc2cc3c(cc2[nH]c1=O)OCO3)C(=S)NCCOC	8%	38%	.	.	-18%	10%
